The values that follow come from PubChem BioAssay AID1159506 (National Center for Advancing Translational Sciences (NCATS), 2015).

In all, about 59,000 sequences were measured (the read-out: median about -0.00055, lowest 2% from about -2 on). Only a selection was taken, and the lowest values are over-represented in it overall.

The nature of this assay: Identification of proteins required for the processing of the EWS-FLI1 nascent transcript.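 Note: robust z of luciferase light less the median z of siRNAs with the same seed.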 Conditions: TC32 Ewing sarcoma NR0B1-luc vs CMV-luc (EWS-FLI1 target promoter against control promoter), 48 h; screened at 20 nM (by protocol). The gist of the method: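 Genome-wide siRNA screen (Ambion v4.1, three siRNAs per gene, 20 nM final, RNAiMax) in Ewing sarcoma TC32 cells carrying NR0B1-promoter or CMV-promoter luciferase; OneGlo luciferase read 48 h post-transfection. Data normalized, z-score-MAD transformed and seed-adjusted.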
For the sequence CUUGUAGCUUCUCUACAUC against LOC441347, the seed-corrected z-score came out at -0.389.
The figure for UGAGGGUUGAGUGUAAGUC against FUK is -0.673; for AAGACUUUCAGACAUUUGU against ZNF181 it is -0.276.
The figure for UUUUAUUCCCUGUAUCAUG against ZNF619 is -2.89.
In the case of UGAAUGUCUUGCGAUUUGC against CADM2 it was 0.122.
UAACAUCGCACCAGUAAUC against L3MBTL4 yielded a seed-corrected z-score of -0.0952.
As to UAGGUCAUAACAGAAUGCU against FLNC, the seed-corrected z-score came out at -0.156.
The sequence UUGUGGUUUAGGGUUUUCU against YBX1 came in with a seed-corrected z-score of -2.1.
For UAAUUGAGUUUCUAAAGUG against CDKAL1, the seed-corrected z-score is -0.809.
The figure for UUCCUUAACCCAUCUACAG against C2orf49 is 0.273; for AUUGGAUCAGUGGAGCUCU against SPANXN4 it is 0.397; for UCCGUUUUCCACGUAGUGC against FRMD1 it is -0.836.
UGGUGGUCCACCUUGUUAG against F13A1 had a seed-corrected z-score of -1.25.
Sequence AAGGUGCACAAGUAAAGCC against LOC730100 came in with a seed-corrected z-score of -2.05.
AAUAUUGUAAGAAGAAGGG against NT5C3B displayed a seed-corrected z-score of 0.882.
Regarding UUGGUGGUCAUUAAGGUUG against PQLC3, the seed-corrected z-score was -0.378.
The figure for UUCGGGAAAGUAGUCAUGA against NSFL1C is 0.0545.
The figure for UAUCCUGUAAGUUGUGGGC against TEX28 is 1.15; for AUUGCUACUGAUAUAAGCC against DICER1 it is -0.452.
UUGGUUGCAUCCCUGUCCG against PPP1R27 returned a seed-corrected z-score of -3.59.
The figure for UUUUCGUGAUGCUUGGUCC against NDEL1 is 1.78; for UAGGCAUCCGUAUCCCUGC against FAM131B it is 0.847.
The figure for UUCUUUGCCCGCUUGAGCU against CCDC86 is -0.859; for AAACUGUGAAGCGUAAGUG against FAM188B it is -4.34.
In the case of UUUGGAGCUACCACCCGAC against MRPL27 it was 0.314.
Regarding UUCAUGACAAAGCUUGACC against PFN1P3, the seed-corrected z-score is -0.053.
UGACCUCCAACACUAGUGC against VPS8 gave a seed-corrected z-score of 0.213.
The sequence UCACAUGCAUCAAUUUUCG against NDUFB5 displayed a seed-corrected z-score of 0.331.
The figure for UGAGUUGAACACGUAGCCC against ALPI is 0.286; for AUAGGUGUCCUUCAGGUCC against MYL5 it is -0.00285; for UUUCGGAAAUCUAGGCUGG against KANSL1 it is 1.62.
AAAGUUACUCUUCCAAACC against POC1A showed a seed-corrected z-score of -2.67.
UUCUUUCUCACGGUCACUC against LOC728445: the seed-corrected z-score amounted to -0.746.
GAUGUAGAAGCCAUAGUUC against NIPAL4 came in with a seed-corrected z-score of 0.499.
In turn, AGCUGUAUCCAUUAGGGUG against NTSR2 gave a seed-corrected z-score of 0.216.
The figure for AUGCGAACCUCAUAGGUGG against SNX12 is -0.364; for UUUAUGGGCUCUUUUGACG against ENPP5 it is -0.349.
In the case of AUCGGUAUAGUUGAUGCAC against SCN10A it was 0.0881; in that of AACUGGAUAGGAGGACUGC against HSF5, -0.327; in that of AGAUAGUACACUCAUAUGG against ZNF791, -2.77.
Turning to AUACGAUAAAUAGCAGCUG against OR2D2, the seed-corrected z-score is -0.266.
With UCUUCAAUAAUGAUCUCCU against MRI1, the seed-corrected z-score was 0.722.
In turn, UGUUGUUUACGUUCGAUUG against ADD3 registered a seed-corrected z-score of -0.745.
In the case of AAAGCUGCAACUGCCUCCC against C2orf48 it was -2.61.
In the case of UUUGCUCCCACCAAAUACC against KLHDC1 it was 1.18; in that of UUCCUAAUACCACAAUUGC against NKIRAS1, -0.00171; in that of UGGUUUUGUACACCUGCUG against TNP2, -0.158.
The figure for UUUCGGUAGUAGGAUUUCC against RBAK is 0.44; for UUCUUUCGCAUUGCAAUGC against CMC2 it is 0.187.
As for UUUAAGCAACCGUCGUUGG against RPS23P8, the seed-corrected z-score was -9.97.
Sequence UUCGUCCUUAUGCUCUUUC against HOXA7 gave a seed-corrected z-score of 0.383.
In turn, UGUUGACAAACCAUCUUUC against PDPN displayed a seed-corrected z-score of 0.381.
In the case of UGUCGAUCUAGGUACUGAC against SART3 it was -0.192; in that of AAACAGAAGAGGGAGUGGG against LINC01567, -2.3; in that of UGUCAUGCAAUAAGAAUCU against NLGN4Y, 0.297.
The figure for AGUAUUAUCACGUUAGUGG against NUP88 is -0.85; for AUAGUUGACAUUCCGAACC against CDK5RAP3 it is 0.941.
In the case of UUGUUUAUGAGCAAGGUGG against RPL41 it was -0.22.
Sequence AAUUUGUUCACGUAAACUU against POU3F2 displayed a seed-corrected z-score of 0.623.
The figure for UGUGCAUGCACAGAGAAGC against NFE4 is -1.58; for AAUUUCUCCAGAAUCUAUG against TENM4 it is -2.16; for UCCGGGUUCAGCAUGUCCA against ESPN it is -0.679.
UAUUUGUUUCACCUCACUG against DNAJC8 displayed a seed-corrected z-score of 1.25.
As for AAUGGUAGAACAUCCCUGC against RIN2, the seed-corrected z-score was -0.24.
In the case of UAUACUCCCGCACAUAGCC against PI4KA it was -0.673.
In the case of ACAGCUAUCACUGCAUGCC against OR14J1 it was -3.81.
The figure for AUAGGUCUGAAUGAGCUGC against PLCD3 is -0.512.
In turn, UUGGUAGUAGAUCAUAUGC against STXBP3 displayed a seed-corrected z-score of -0.0771.
In the case of UUAAUGGUCCUGUAGUAAC against MTMR1 it was 0.139; in that of UACAUGAAAAGCAAGGCUG against OR6B3, 0.504; in that of UAUGAGUCCACAAUUGAUC against TMEM19, -11.
The figure for UUCCUUUUGCGUCUGGAUC against ZC2HC1C is -1.55; for UGGUCUAAGGCUUUGAUGC against KLK2 it is -0.348.
Sequence UGUGCACUAAUGCGAAUCG against MYO5C yielded a seed-corrected z-score of -0.13.
On to UCUCGUUCGGUAAUCUUCC against PPP2R2C, for which the seed-corrected z-score was -0.613.
As to UUUGCUAUAAUCCACCUCC against IK, the seed-corrected z-score is -3.11.
For the sequence UUUAGUAACAGCCCAGUUC against CCDC36, the seed-corrected z-score is -0.277.
UAGUUGAAGAGGGCGUGGG against TAS1R3 returned a seed-corrected z-score of -0.153.
The figure for AAAGCCCAAAUAUAGUUCC against NEUROD4 is 0.947.
Sequence AAUGAUGAAUCCACCUUCG against ARMC10P1 returned a seed-corrected z-score of -0.435.
AUAGAUACCUAGGUCAACC against NEU3: the seed-corrected z-score is 0.24.
AAAAGUAUCAGCAGAAGUC against GPR156 yielded a seed-corrected z-score of -0.243.
In the case of ACCGUUUAAACUGAGACCC against FILIP1, the seed-corrected z-score stood at 1.11.
The figure for UGUCAGUAUAGCACAGAUC against EFTUD2 is -2.05.
